# Measurements reported in PubChem BioAssay (EPA / NIEHS).
# Where “and” joins values, the source holds several entries; their conditions need not be identical. Equal values may be shown once. More than one record can exist for a structure, and the calls need not agree. Calls of active or inactive are those of the source. The calls were made as follows: active = hit-call score of the fitted dose curve at least 0.9, where 1 is the maximum; inactive = score below 0.9.
# Columns and labels:
# [1] = APR_HepG2_NuclearSize_72hr: Apredica 72-hour HepG2 Assay for Nuclear Size (AID 2282925); details: high-content imaging, actives raise or lower the signal
# Summary of the method: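 Read-out: nuclear diameter from Hoechst 33342 images (ArrayScan, 20x, six fields/well), via cell-cycle image analysis. HepG2 were dosed 0.39–200 uM for 72 hr in 0.5% DMSO. Bidirectional fit relative to DMSO.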
# [2] = ATG_CRE_CIS: Attagene CIS-FACTORIAL HepG2 Assay for human cAMP Responsive Element (CRE) binding protein 3 (AID 2282926); details: HepG2 CRE cis-reporter, Attagene multiplexed mRNA; actives raise or lower the signal
# Summary of the method: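 Liver-derived HepG2, transfected with a CRE-containing reporter panel, exposed 24 h; transcript levels sized and quantified by capillary electrophoresis of labelled amplicons; signal changes either way referenced to vehicle.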
# [3] = biological target: CCAAT/enhancer-binding protein beta (Homo sapiens) (UniProt P17676); assay: ATG_C_EBP_CIS: Attagene CIS-FACTORIAL HepG2 Assay for human CCAAT/Enhancer Binding Protein (C/EBP) beta (AID 2282927); details: HepG2 Attagene cis-factorial transcription factor reporter; actives raise or lower the signal
# Summary of the method: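 HepG2 transiently transfected with multiplexed reporter units under cis-regulatory promoters reporting endogenous C/EBPb activity. After 24 h exposure, reporter mRNA assayed by RT-PCR, fluorescent labelling, HpaI digestion and capillary electrophoresis; bidirectional fitting versus DMSO.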
# [4] = ATG_CMV_CIS: Attagene CIS-FACTORIAL HepG2 Assay for human CMV (Internal Marker) (AID 2282928); details: HepG2 CMV promoter reporter, transcription factor profiling; actives raise or lower the signal;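 also: endpoint acts as a background internal control marker rather than a target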
# Summary of the method: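 Readout: fluorescent reporter cDNA fragments separated by capillary electrophoresis after RT-PCR and HpaI cut. Cells: HepG2 carrying transfected cis-promoter reporter constructs, dosed 24 h. Endpoint serves as background internal-marker control, fit bidirectionally versus DMSO.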
# [5] = ATG_DR4_LXR_CIS: Attagene CIS-FACTORIAL HepG2 Assay for human Liver X Receptor (LXR), DR4 submotif (AID 2282929); details: HepG2 Attagene DR4 cis-reporter, mRNA transcription; actives raise or lower the signal
# Summary of the method: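 After transient transfection with multiplexed cis-promoter reporter units, HepG2 cells received test chemicals for 24 h. Reporter mRNA induction, detected by fluorescence after RT-PCR and capillary electrophoresis, was scored relative to DMSO.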
# [6] = biological target: Aryl hydrocarbon receptor (Homo sapiens) (UniProt P35869); assay: ATG_Ahr_CIS: Attagene CIS-FACTORIAL HepG2 Assay for human Aryl Hydrocarbon Receptor (Ahr) (AID 2282930); details: HepG2 AhR cis-factorial reporter transcription; actives raise or lower the signal
# Summary of the method: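 HepG2 cells transiently transfected with cis-element-driven multiplexed reporter units; endogenous AhR activity read as reporter mRNA 24 h after dosing, via RT-PCR, 6-FAM labelling, HpaI digestion and capillary electrophoresis. Bidirectional fit relative to DMSO.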
# [7] = ATG_AP_1_CIS: Attagene CIS-FACTORIAL HepG2 Assay for human Activator Protein 1 (AP-1) (AID 2282931); details: HepG2 Attagene cis-factorial AP-1 reporter mRNA; actives raise or lower the signal
# Summary of the method: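 After 24 h incubation with test chemical, RNA from transfected HepG2 cells was reverse-transcribed, amplified, fluorescently labelled and digested before capillary electrophoresis. Reporters were driven by cis-regulatory promoters; activity fitted bidirectionally versus DMSO.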
# [8] = ATG_AP_2_CIS: Attagene CIS-FACTORIAL HepG2 Assay for human Activator Protein 2 (AP-2) (AID 2282932); details: HepG2 AP-2 cis-reporter, Attagene transcription factor profiling; actives raise or lower the signal
# Summary of the method: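 Read-out: fluorescent reporter mRNA via RT-PCR and capillary electrophoresis, 24 h post-dose in transiently transfected HepG2. Endogenous factors drive cis-promoter reporters; gain or loss of signal fitted bidirectionally against DMSO.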
# [9] = ATG_BRE_CIS: Attagene CIS-FACTORIAL HepG2 Assay for human Bone Morphogenetic Protein (BMP) Response Element (BRE) (AID 2282933); details: HepG2 BMP response element reporter, Attagene transcription factor profiling; actives raise or lower the signal
# Summary of the method: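 HepG2 cells transiently transfected with CIS reporter units (endogenous TF activity, BMP response element), dosed 24 h. Reporter mRNA quantified by RT-PCR, fluorescent labelling and capillary electrophoresis; bidirectional fit vs DMSO baseline.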
# [10] = biological target: Retinoic acid receptor alpha (Homo sapiens) (UniProt P10276); assay: ATG_DR5_RAR_CIS: Attagene CIS-FACTORIAL HepG2 Assay for human Retinoic Acid Receptor Alpha (RARE), DR5 submotif (AID 2282934); details: HepG2 Attagene cis-factorial RARE DR5 reporter, mRNA; actives raise or lower the signal;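 as to AC50: reporter responds to endogenous RAR alpha beta and gamma in HepG2 not RARA alone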
# Summary of the method: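 HepG2 cells transiently transfected with multiplexed reporter units; DR5 cis-element drives reporter through endogenous transcription factors. After 24 h dosing, reporter mRNA quantified by RT-PCR, fluorescent labeling, HpaI digestion and capillary electrophoresis; bidirectional fitting versus DMSO.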
# [11] = biological target: Transcription factor E2F1 (Homo sapiens) (UniProt Q01094); assay: ATG_E2F_CIS: Attagene CIS-FACTORIAL HepG2 Assay for human E2F Transcription Factor 1 (AID 2282935); details: HepG2 Attagene cis-reporter, E2F reporter RNA transcripts; actives raise or lower the signal
# Summary of the method: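 Transient MRTU transfection of HepG2; 24 h compound exposure; RNA → oligo(dT) RT → PCR → FAM label → HpaI cut → CE fluorescence. Gain/loss of signal fit against DMSO.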
# [12] = ATG_E_Box_CIS: Attagene CIS-FACTORIAL HepG2 Assay for human Enhancer Box (E-box) (AID 2282936); details: HepG2 E-box cis-reporter transcription, actives raise or lower the signal
# Summary of the method: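 Transiently transfected HepG2, endogenous TF-driven reporters, 24 h dosing. Readout: RT-PCR plus capillary electrophoresis of fluorescent reporter fragments. Gain or loss of signal fitted bidirectionally against DMSO baseline.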
# [13] = ATG_M_61_CIS: Attagene CIS-FACTORIAL HepG2 Assay for M61 Transcription Factor (Internal Marker) (AID 2282937); details: HepG2 Attagene CIS-FACTORIAL M61 internal marker reporter; actives raise or lower the signal
# Summary of the method: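 Using transiently transfected HepG2 liver cells, reporter transcript levels were assessed 24 h post-dosing by RT-PCR and capillary electrophoresis. Changes in either direction were fitted relative to DMSO controls.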
# [14] = ATG_EGR_CIS: Attagene CIS-FACTORIAL HepG2 Assay for human Early Growth Response 1 (EGR1) (AID 2282938); details: HepG2 Attagene CIS-FACTORIAL EGR reporter mRNA; actives raise or lower the signal
# Summary of the method: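 Fluorescent capillary-electrophoresis signal of reporter cDNA fragments serves as read-out. HepG2 cells bear transiently transfected cis-promoter reporter units and are exposed 24 h; gain- or loss-of-signal is fitted against DMSO.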
# [15] = ATG_M_19_CIS: Attagene CIS-FACTORIAL HepG2 Assay for M19 Transcription Factor (Internal Marker) (AID 2282939); details: HepG2 Attagene CIS-FACTORIAL M19 internal marker reporter; actives raise or lower the signal
# Summary of the method: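 HepG2 cells transiently transfected with cis-regulated multiplexed reporter units, dosed 24 h. Reporter mRNA quantified by RT-PCR and capillary electrophoresis; internal background marker fitted bidirectionally versus DMSO.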
# [16] = ATG_ERE_CIS: Attagene CIS-FACTORIAL HepG2 Assay for Estrogen Response Element (ERE) (AID 2282940); details: HepG2 ERE cis-reporter, Attagene RNA transcript; actives raise or lower the signal
# Summary of the method: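 HepG2 cells transiently transfected with multiplexed cis-element reporter units, measuring endogenous transcription factor activity; ERE reporter mRNA quantified after 24 h exposure by RT-PCR, fluorescent labelling, HpaI digestion and capillary electrophoresis. Bidirectional change versus DMSO.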
# [17] = ATG_Ets_CIS: Attagene CIS-FACTORIAL HepG2 Assay for human Erythroblast Transformation Specific (ETS) (AID 2282941); details: HepG2 ETS cis-reporter transcription, actives raise or lower the signal
# Summary of the method: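 RT-PCR/capillary electrophoresis fluorescence read-out of reporter mRNA; HepG2 transient multi-reporter transfection; 24 h compound exposure; gain or loss of signal fitted bidirectionally relative to DMSO.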
# [18] = biological target: Hepatocyte nuclear factor 3-beta (Homo sapiens) (UniProt Q9Y261); assay: ATG_FoxA2_CIS: Attagene CIS-FACTORIAL HepG2 Assay for human Forkhead box A2 (FOXA2) (AID 2282942); details: HepG2 cis-reporter transcription factor activity, 24 h; actives raise or lower the signal
# Summary of the method: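 Fluorescence signal of reporter cDNA fragments, separated by capillary electrophoresis, reflects endogenous transcription factor activity in transfected HepG2 after 24 h. Both increases and decreases fitted against DMSO.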
# [19] = ATG_FoxO_CIS: Attagene CIS-FACTORIAL HepG2 Assay for human Forkhead box O (FoxO) (AID 2282943); details: HepG2 Attagene cis-reporter, FoxO element, mRNA; actives raise or lower the signal
# Summary of the method: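 HepG2 cells transiently transfected with cis-element-driven reporter units report endogenous FoxO activity. After 24 h chemical exposure, reporter mRNA quantified by RT-PCR, fluorescent labeling, HpaI digestion and capillary electrophoresis; bidirectional fit versus DMSO.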
# [20] = ATG_GATA_CIS: Attagene CIS-FACTORIAL HepG2 Assay for human GATA Binding Protein (AID 2282944); details: HepG2 GATA cis-element reporter, Attagene multiplex mRNA; actives raise or lower the signal
# Summary of the method: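 HepG2 cells transiently transfected with multiplexed cis-element reporter units measure endogenous GATA activity; after 24 h compound exposure, reporter mRNA quantified by RT-PCR and capillary electrophoresis. Changes fitted in both directions vs DMSO.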
# Chain of Retinoic acid receptor alpha (Homo sapiens) (P10276 whole entry, looked up): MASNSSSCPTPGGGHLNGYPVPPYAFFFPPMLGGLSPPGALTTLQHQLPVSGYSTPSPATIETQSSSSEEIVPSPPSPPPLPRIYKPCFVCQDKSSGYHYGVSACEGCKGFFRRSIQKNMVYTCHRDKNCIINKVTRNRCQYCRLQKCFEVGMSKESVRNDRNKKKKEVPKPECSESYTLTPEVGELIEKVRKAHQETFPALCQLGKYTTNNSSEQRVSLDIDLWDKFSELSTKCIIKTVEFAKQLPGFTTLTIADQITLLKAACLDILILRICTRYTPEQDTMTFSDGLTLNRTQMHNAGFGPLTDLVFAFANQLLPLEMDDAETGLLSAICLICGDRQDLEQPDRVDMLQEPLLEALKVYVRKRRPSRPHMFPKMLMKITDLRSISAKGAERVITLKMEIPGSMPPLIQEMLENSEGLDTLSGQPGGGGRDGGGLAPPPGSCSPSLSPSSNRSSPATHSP
# Chain of Aryl hydrocarbon receptor (Homo sapiens) (P35869 whole entry, looked up): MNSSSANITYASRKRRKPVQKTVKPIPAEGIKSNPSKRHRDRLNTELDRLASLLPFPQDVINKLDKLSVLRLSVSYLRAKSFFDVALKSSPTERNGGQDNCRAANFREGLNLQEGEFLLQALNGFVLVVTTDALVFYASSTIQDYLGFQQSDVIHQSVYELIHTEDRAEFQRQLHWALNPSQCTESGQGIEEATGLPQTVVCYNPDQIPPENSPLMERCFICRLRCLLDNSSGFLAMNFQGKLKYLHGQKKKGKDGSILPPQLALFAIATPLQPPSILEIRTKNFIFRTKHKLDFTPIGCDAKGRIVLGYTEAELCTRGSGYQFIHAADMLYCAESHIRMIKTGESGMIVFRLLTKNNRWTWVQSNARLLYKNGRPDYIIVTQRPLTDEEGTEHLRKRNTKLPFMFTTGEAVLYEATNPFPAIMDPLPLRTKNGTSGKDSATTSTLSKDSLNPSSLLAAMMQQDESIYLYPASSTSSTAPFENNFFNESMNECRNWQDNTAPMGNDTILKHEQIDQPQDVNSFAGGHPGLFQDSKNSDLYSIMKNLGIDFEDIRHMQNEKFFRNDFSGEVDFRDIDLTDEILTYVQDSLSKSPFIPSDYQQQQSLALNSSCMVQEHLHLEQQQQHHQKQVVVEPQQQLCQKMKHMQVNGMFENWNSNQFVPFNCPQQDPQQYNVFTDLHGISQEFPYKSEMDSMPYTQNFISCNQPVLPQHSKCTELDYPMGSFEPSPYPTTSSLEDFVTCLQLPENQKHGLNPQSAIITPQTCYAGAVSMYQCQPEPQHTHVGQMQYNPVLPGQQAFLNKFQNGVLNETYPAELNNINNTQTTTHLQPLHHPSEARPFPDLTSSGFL
# Chain of Transcription factor E2F1 (Homo sapiens) (Q01094 whole entry, looked up): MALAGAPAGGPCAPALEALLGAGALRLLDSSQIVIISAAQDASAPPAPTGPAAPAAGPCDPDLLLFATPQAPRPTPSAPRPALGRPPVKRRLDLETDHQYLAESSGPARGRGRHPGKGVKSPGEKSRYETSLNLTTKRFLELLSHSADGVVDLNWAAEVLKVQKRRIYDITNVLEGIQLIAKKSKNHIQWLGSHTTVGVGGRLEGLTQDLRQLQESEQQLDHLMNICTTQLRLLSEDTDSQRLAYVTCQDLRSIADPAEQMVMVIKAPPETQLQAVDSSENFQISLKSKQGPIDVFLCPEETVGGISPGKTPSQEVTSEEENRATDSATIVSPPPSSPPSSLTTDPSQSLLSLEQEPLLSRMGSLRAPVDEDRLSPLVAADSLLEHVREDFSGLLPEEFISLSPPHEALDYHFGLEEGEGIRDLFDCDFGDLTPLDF
# Chain of Hepatocyte nuclear factor 3-beta (Homo sapiens) (Q9Y261 whole entry, looked up, the tested form may be a part): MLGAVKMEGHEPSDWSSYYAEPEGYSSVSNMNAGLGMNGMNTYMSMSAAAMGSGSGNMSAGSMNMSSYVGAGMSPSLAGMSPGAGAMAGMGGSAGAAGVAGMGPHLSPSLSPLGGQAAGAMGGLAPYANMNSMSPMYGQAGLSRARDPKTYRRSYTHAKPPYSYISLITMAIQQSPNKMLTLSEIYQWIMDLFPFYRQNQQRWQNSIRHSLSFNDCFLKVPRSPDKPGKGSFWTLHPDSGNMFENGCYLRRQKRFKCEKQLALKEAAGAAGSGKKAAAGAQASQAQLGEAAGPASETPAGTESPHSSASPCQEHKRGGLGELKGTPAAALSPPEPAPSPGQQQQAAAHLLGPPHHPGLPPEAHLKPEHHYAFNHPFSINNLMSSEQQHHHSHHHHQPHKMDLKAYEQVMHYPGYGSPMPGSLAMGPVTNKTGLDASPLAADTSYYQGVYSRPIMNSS
# Chain of CCAAT/enhancer-binding protein beta (Homo sapiens) (P17676 whole entry, looked up): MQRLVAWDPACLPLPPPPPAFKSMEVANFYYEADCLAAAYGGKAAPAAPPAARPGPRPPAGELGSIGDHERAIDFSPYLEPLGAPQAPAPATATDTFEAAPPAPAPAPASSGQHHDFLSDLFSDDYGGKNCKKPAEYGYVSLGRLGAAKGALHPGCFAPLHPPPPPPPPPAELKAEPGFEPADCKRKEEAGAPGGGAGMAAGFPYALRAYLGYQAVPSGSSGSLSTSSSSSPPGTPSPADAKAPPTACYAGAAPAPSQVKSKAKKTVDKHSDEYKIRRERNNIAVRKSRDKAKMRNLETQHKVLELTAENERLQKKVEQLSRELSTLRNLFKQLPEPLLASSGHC
smiles,measurement,setting,value
COc1nc(C)nc(NC(=O)NS(=O)(=O)c2ccccc2CCC(F)(F)F)n1,outcome,[1],inactive
same,outcome,[2],inactive
same,outcome,[3],inactive
same,outcome,[4],inactive
same,outcome,[5],inactive
same,outcome,[6],inactive
same,outcome,[7],inactive
same,outcome,[8],inactive
same,outcome,[9],inactive
same,outcome,[10],inactive
same,outcome,[11],inactive
same,outcome,[12],inactive
same,outcome,[13],inactive
same,outcome,[14],inactive
same,outcome,[15],inactive
same,outcome,[16],inactive
same,outcome,[17],inactive
same,outcome,[18],inactive
same,outcome,[19],inactive
same,outcome,[20],inactive
CNC(=O)ON=CC(C)(C)SC,outcome,[1],inactive
same,outcome,[2],inactive
same,outcome,[3],inactive
same,outcome,[4],inactive
same,outcome,[5],inactive
same,outcome,[6],inactive
same,outcome,[7],inactive
same,outcome,[8],inactive
same,outcome,[9],inactive
same,outcome,[10],inactive
same,AC50,[11],149 µM (active)
same,outcome,[11],inactive
same,outcome,[12],inactive
same,outcome,[13],inactive
same,outcome,[14],inactive
same,outcome,[15],inactive
same,outcome,[16],inactive
same,outcome,[17],inactive
same,outcome,[18],inactive
same,outcome,[19],inactive
same,outcome,[20],inactive
COc1nc(NC(C)C)nc(NC(C)C)n1,outcome,[1],inactive
same,outcome,[2],inactive
same,outcome,[3],inactive
same,outcome,[4],inactive
same,outcome,[5],inactive
same,outcome,[6],inactive
same,outcome,[7],inactive
same,outcome,[8],inactive
same,outcome,[9],inactive
same,outcome,[10],inactive
same,outcome,[11],inactive
same,outcome,[12],inactive
same,outcome,[13],inactive
same,outcome,[14],inactive
same,outcome,[15],inactive
same,outcome,[16],inactive
same,outcome,[17],inactive
same,outcome,[18],inactive
same,outcome,[19],inactive
same,outcome,[20],inactive
O=C(O)COc1nc(Cl)c(Cl)cc1Cl,outcome,[1],inactive
same,outcome,[2],inactive
same,outcome,[3],inactive
same,outcome,[4],inactive
same,outcome,[5],inactive
same,outcome,[6],inactive
same,outcome,[7],inactive
same,outcome,[8],inactive
same,outcome,[9],inactive
same,outcome,[10],inactive
same,outcome,[11],inactive
same,outcome,[12],inactive
same,outcome,[13],inactive
same,outcome,[14],inactive
same,outcome,[15],inactive
same,outcome,[16],inactive
same,outcome,[17],inactive
same,outcome,[18],inactive
same,outcome,[19],inactive
same,outcome,[20],inactive
CCCN(CCC)c1c([N+](=O)[O-])cc(S(N)(=O)=O)cc1[N+](=O)[O-],outcome,[1],inactive
same,outcome,[2],inactive
same,outcome,[3],inactive
same,outcome,[4],inactive
same,AC50,[5],4.79 µM (active) and 11.1 µM (active)
same,outcome,[5],inactive
same,outcome,[6],inactive
same,outcome,[7],inactive
same,outcome,[8],inactive
same,outcome,[9],inactive
same,AC50,[10],1.22 µM (active) and 1.19 µM (active)
same,outcome,[10],inactive
same,outcome,[11],inactive
same,outcome,[12],inactive
same,outcome,[13],inactive
same,outcome,[14],inactive
same,outcome,[15],inactive
same,outcome,[16],inactive
same,outcome,[17],inactive
same,outcome,[18],inactive
same,outcome,[19],inactive
same,outcome,[20],inactive
